This note sets out measurements from PubChem BioAssay (NCI).

“And” between values parts separate entries of the source, which are not always exact repeats. Equal entries are not always repeated. This is part of a sample that, as a whole, favours compounds with a hit. Of some 83,000 tested, about 20% had one in any assay.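 Growth was measured after 48 h exposure to one concentration of compound in 96-well plates. Values under 10 count as active.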 The source made the active and inactive calls.

The assay has as its system MCF7 breast. In words: NCI-60 one-dose screen, 48 h (100 = growth as untreated, 0 = no growth, -100 = all killed). The following applies: 10 µM unless noted.
With `CC12CCC3c4cc(Br)c(O)c(Br)c4CCC3C1CCC2O` (stereo not given), the growth was 5.35% [100 µM] (active) and -48.4% [100 µM] (active). The value for `Cc1sccc1C(=S)Nc1ccc(Cl)c(/C=N/OC(C)(C)C)c1` was -73.5% [100 µM] (active) and -46.7% [100 µM] (active). As for `CC(C)(C)O/N=C/c1cc(NC(=S)c2ccsc2)ccc1Cl`, the growth was -74.5% [100 µM] (active) and -71.7% [100 µM] (active). The value for `COc1cc2c(cc1O)Cc1c-2[n+](C)cc2cc(OC)c(OC)cc12` was 19.5% [100 µM] (inactive) and 0.687% [100 µM] (active); that for `CC(=O)c1cc2c(s1)C(=O)c1ccsc1C2=O` was -62.9% [100 µM] (active) and -100% [100 µM] (active).

Regarding `NC1=NN(c2ccccc2)C2(c3ccncc3C(=O)O)C1C(N)=NN2c1ccccc1` (stereo not given), the growth was 69.3% [100 µM] (inactive) and 90.4% [100 µM] (inactive). Take `Cc1ccc(/C=N/Nc2cc(C)c3ccccc3n2)s1`: the growth is -80.7% [100 µM] (active) and -40.2% [100 µM] (active). The value for `CCCC(=O)Oc1c2ccsc2c(OC(=O)CCC)c2ccsc12` was -72.6% [100 µM] (active) and -100% [100 µM] (active); that for `Cc1ccc(NC(=S)C#N)c(C)c1` was 48.6% [100 µM] (inactive) and -77.7% [100 µM] (active); that for `CCCCCCCCCc1cc(=O)c2c(O)cc(O)cc2o1` was -86.1% [100 µM] (active) and -45.1% [100 µM] (active). Consider `NNC1=N/C(=C\c2ccco2)C(Cl)=N1`, for which the growth was 16.5% [100 µM] (inactive) and -15.6% [100 µM] (active). The value for `Cc1cc(N2CCCC2)c([N+](=O)[O-])cc1[N+](=O)[O-]` was 65.2% [100 µM] (inactive) and 89% [100 µM] (inactive); that for `NC(=O)c1[nH]cnc1/N=N/SCC(N)C(=O)O` (stereo not given) was 45.4% [100 µM] (inactive) and 15.8% [100 µM] (inactive); that for `COC(=O)c1ccc(CCc2cc(O)c(Br)cc2O)cc1` was -61.7% [100 µM] (active) and -71.7% [100 µM] (active). As for `O=c1cc(-c2ccc(O)cc2)oc2cc(O[C@@H]3O[C@H](CO)[C@@H](O)[C@H](O)[C@H]3O)cc(O)c12`, the growth was 38.3% [100 µM] (inactive) and 0.613% [100 µM] (active).

On to `Nc1cc2c3c(cccc3c1)C(=O)N(c1ccc(OCCN3CCCCC3)cc1)C2=O`, for which the growth is -95.1% [100 µM] (active) and -100% [100 µM] (active). The value for `COc1ccc(C2=C(N)c3ccccc3C2=O)cc1` was 79.1% [100 µM] (inactive) and 72.9% [100 µM] (inactive); that for `CCOC(=O)C1(C#N)C(=O)c2cc[n+](CC[n+]3ccc4c(c3)C(=O)C(C#N)(C(=O)OCC)C4=O)cc2C1=O` (stereo not given) was 88.7% [100 µM] (inactive) and 89.4% [100 µM] (inactive). The value for `CC1OC(OC2C(O[C@H]3CC[C@@]4(C)C(=CC[C@H]5[C@@H]6C[C@@H]7O[C@]8(CC[C@H](C)CN8)[C@@H](C)[C@@H]7[C@@]6(C)CC[C@@H]54)C3)OC(CO)C(O)C2OC2OC(CO)C(O)C(O)C2O)C(O)C(O)C1O` (stereo not given in full) was 91.3% [100 µM] (inactive) and -95.2% [100 µM] (active); that for `Cc1ccc(/C=N/Nc2ccc3ccccc3n2)s1` was -79.9% [100 µM] (active) and -100% [100 µM] (active); that for `N#CC1=C(N)OC(c2cccc([N+](=O)[O-])c2)C1(C#N)C#N` (stereo not given) was -9.78% [100 µM] (active) and -88.5% [100 µM] (active). The value for `N#CC1C(=O)N(c2ccccc2)NC12OC(=O)c1ccncc12` (stereo not given) was 85.8% [20 µM] (inactive) and 87.1% [20 µM] (inactive); that for `CC1(C)CCCC(C)(C2CCC3(C)C2C(O)CC2C4(C)CCC(O)C(C)(C)C4C(O)CC23C)O1` (stereo not given) was -19.1% [100 µM] (active) and -85.7% [100 µM] (active); that for `COc1ccc2c3c(c(=O)n(C)c2c1OC)C=CC(C)(C)O3` was 4.77% [100 µM] (active) and 0.153% [100 µM] (active).

On to `O=c1[nH]c(=O)n(C2CC(O)C(CO)O2)cc1Br` (stereo not given), for which the growth is 29% [100 µM] (inactive) and -14.9% [100 µM] (active). The value for `O=C1c2c(O)ccc(O)c2C(=O)c2c(NCCNC(=O)C(O)C(O)C(O)C(O)CO)ccc(NCCNC(=O)C(O)C(O)C(O)C(O)CO)c21` (stereo not given) was -95.5% [100 µM] (active) and -100% [100 µM] (active). The value for `CCOC(=O)CCCOc1cc(-c2ccccc2F)nc2cc3c(cc12)OCO3` was 14.3% [100 µM] (inactive) and -100% [100 µM] (active). The value for `N#Cc1c(=N)cc2c3ccccc3oc3c(C#N)c(N)[nH]c1c32` was 74.3% [100 µM] (inactive) and 24.3% [100 µM] (inactive). In the case of `CC(=O)OCC1=C(C)C[C@H]([C@@H](COC(C)=O)C2CCC3C4C[C@H]5O[C@]56CC=CC(=O)[C@]6(C)C4CC[C@@]32C)OC1=O` (stereo not given in full), the growth is -69.8% [50 µM] (active) and -84.4% [50 µM] (active). The value for `Oc1ccccc1-c1n[nH]c(-c2ccccc2O)n1` was -10.7% [100 µM] (active) and -76.4% [100 µM] (active). The value for `O=C(O)c1cnccc1-c1cc(=O)[nH]n1-c1ccccc1` was 29.1% [100 µM] (inactive) and 3.22% [100 µM] (active); that for `ClC(Cl)(Cl)C1CCOC1n1nnc2ccccc21` (stereo not given) was 68.3% [100 µM] (inactive) and 0.0175% [100 µM] (active). Turning to `CC(C)=CCC/C(C)=C/CC/C(C)=C/CSc1ccc(Cl)cc1C(=O)O`, the growth was -52.6% [100 µM] (active) and 17.2% [100 µM] (inactive). As for `CCOC(=O)c1nc2cc(C(F)(F)F)ccc2nc1Nc1ccc(F)cc1`, the growth was 34% [100 µM] (inactive) and 3.76% [100 µM] (active). The value for `C=C1C(=O)OC2/C=C(\CO)C(OC(C)=O)CC(O)/C(C)=C/C(OC(=O)C(C)CC)C12` (stereo not given) was -87% [100 µM] (active) and -86.7% [100 µM] (active); that for `CC(=O)OC(C)c1cc2c(s1)C(=O)c1ccsc1C2=O` (stereo not given) was -61.2% [100 µM] (active) and -98.9% [100 µM] (active); that for `CC(=O)c1cc2c(s1)C(=O)c1sccc1C2=O` was -67.2% [100 µM] (active) and -100% [100 µM] (active). The value for `CC(C)(C)N/N=C(\C(=O)Nc1ccc([N+](=O)[O-])cc1[N+](=O)[O-])c1nc2ccc([N+](=O)[O-])cc2[nH]c1=O` was 56.5% [100 µM] (inactive) and 7.04% [100 µM] (active); that for `C=C1CC(O)C2C(=C)C(=O)OC2C2C(C)C(=O)CC12` (stereo not given) was -76.9% [100 µM] (active) and -61.7% [100 µM] (active). The value for `CC(=O)Oc1ccc2ccc(=O)oc2c1OC(C)=O` was -69.1% [100 µM] (active) and -65% [100 µM] (active).
